Source: PubChem BioAssay
TRPV1 potentiator – HTS Assay for Compounds that Act as Potentiators of the Vanilloid Receptor 1 | Transient receptor potential cation channel subfamily V member 1 (Homo sapiens), Q8NER1 | TRPV1-expressing cells, Fluo-8 calcium influx, capsaicin EC20 potentiation | potentiation, % at 8.33 µM | 320,000 compounds, 0.02% hits | AID 540277, 2011; in the data active means potentiation above about 80%; inconclusive means between about 30% and that limit; further: 0% is about no effect
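TRPV1-expressing cells were cultured overnight at 35.5C and loaded with Fluo-8 calcium dye for 40 to 90 min at room temperature. After a 10 s baseline, compound was added and calcium influx was read kinetically for 3 min (ex 480/em 520 nm).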
TRPML1 ag – qHTS for Agonists of the Human Mucolipin Transient Receptor Potential 1 (TRPML1); Mucolipin-1 (Homo sapiens), Q9GZU1; 410,000 compounds, 0.12% hits; activation, % (test concentration not listed); TRPML1-expressing cells, Ca2+ dye fluorescence, FDSS; in the data active means activation above about 50%; inconclusive means mostly about 30% to 49%; further: 0% is about no effect
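Tet-induced TRPML1-DL cells, 1,500 per well, cultured overnight, were loaded with a no-wash Ca2+ dye for 45–90 min. Calcium fluorescence was recorded on the FDSS for 110 s after compound addition, before the EC80 agonist (4 uM 54-4) was added.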
TRPV1 ag – HTS Assay for Compounds that Act as Agonists of the Vanilloid Receptor 1 | AID 540275, 2011 | Transient receptor potential cation channel subfamily V member 1 (Homo sapiens), Q8NER1 | 320,000 compounds, 0.19% hits | activation, % at 8.33 µM | TRPV1-expressing cells, Fluo-8 calcium influx, agonist mode; in the data active means activation above about 80%; inconclusive means between about 30% and that limit; further: 0% is about no effect
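Fluo-8 calcium influx in TRPV1-expressing cells, kinetic read (ex 480/em 520 nm). Compound added and read 3 min for agonist activity, followed by capsaicin at EC20 final and 2 min further read for enhancement.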
TRPML1 blocker – qHTS for Inhibitors of the Human Mucolipin Transient Receptor Potential 1 (TRPML1). Mucolipin-1 (Homo sapiens), Q9GZU1. TRPML1-inducible cells, Ca2+ dye fluorescence, FDSS; stronger effect = lower value; inhibition of EC80 agonist-evoked calcium signal. activity change, negative = inhibition, % (test concentration not listed). 390,000 compounds, 0.02% hits; in the data active means activity change below about -50%; inconclusive means between about -30% and that limit;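 further: stimulus is agonist 54-4 at its EC80 concentration; on the % scale 0 is the no-effect control and ±100 the full control effect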
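Calcium fluorescence in TRPML1-DL cells induced overnight with Tet: a 110 s read after compound pin addition, then a 110 s antagonist read after challenge with 54-4 at 4 uM final (EC80).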
TRHR agonist-1 – qHTS for Small Molecule Agonists and Allosteric Enhancers of Human TRH Receptor: Primary Screen for Agonists; TRHR cells, calcium flux fluo-8, FDSS agonist mode; activation, % at 2 µM; AID 493084, 2011; 360,000 compounds, 0.18% hits; in the data active means activation above about 30%; further: 0% is about no effect
Target sequence (P34981 whole entry, looked up): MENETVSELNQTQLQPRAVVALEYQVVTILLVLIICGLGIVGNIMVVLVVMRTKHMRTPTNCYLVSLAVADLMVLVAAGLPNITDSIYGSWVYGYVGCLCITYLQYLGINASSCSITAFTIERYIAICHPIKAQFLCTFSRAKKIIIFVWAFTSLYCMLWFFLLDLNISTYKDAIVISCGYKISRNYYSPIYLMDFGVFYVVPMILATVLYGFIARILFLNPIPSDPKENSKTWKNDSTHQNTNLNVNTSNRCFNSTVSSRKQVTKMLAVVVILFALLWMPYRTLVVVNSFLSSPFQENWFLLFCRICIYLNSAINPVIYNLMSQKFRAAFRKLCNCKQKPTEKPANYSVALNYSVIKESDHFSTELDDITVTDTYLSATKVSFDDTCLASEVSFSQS
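TRHR-expressing cells loaded with fluo-8 calcium dye; 23 nL library compound pin-transferred, kinetic FDSS fluorescence (Ex 480/Em 530) recorded about 180 s for agonist-induced calcium release, before a 10 nM TRH EC20 addition for potentiator mode.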
TRHR enhancer-1 – qHTS for Small Molecule Agonists and Allosteric Enhancers of Human TRH Receptor: Primary Screen for Enhancers; TRHR cells, fluo-8 calcium fluorescence, EC20 TRH enhancement; AID 493056, 2011; Thyrotropin-releasing hormone receptor (Homo sapiens), P34981; enhancement, % at 2 µM; 360,000 compounds, 0.66% hits; in the data active means enhancement above about 30%; further: 0% is about no effect
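TRHR-expressing cells loaded with fluo-8 calcium dye were read kinetically (ex 480/em 530) during compound addition, then stimulated with an EC20 of TRH (10 nM final). Enhancement of the Gq-mediated intracellular calcium response was scored.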
TRHR enhancer-2 – qHTS for Small Molecule Agonists and Allosteric Enhancers of Human TRH Receptor: Confirmation Screen for Enhancers; shares compounds with TRHR enhancer-1; TRH receptor cell assay, enhancer confirmation qHTS; 970 tested, under 10 active; activity change, negative = inhibition, % at 46.1 µM;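 further: compound effect scored on response to added TRH at EC20 of 10 nM; 0% is about no effect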
TRHR agonist-2 – qHTS for Small Molecule Agonists and Allosteric Enhancers of Human TRH Receptor: Confirmation Screen for Agonists | shares compounds with TRHR enhancer-1 | TRHR-expressing cells, agonist activation read-out | Potency, µM (titrated, usually from 46.1 µM), without a hit: at the highest dose activation, most hits filed as activators | 970 compounds, 8% hits | AID 493078, 2011; further: potency means the concentration at half of the fitted maximal effect; 0% is about no effect; nearly all actives have a fitted effect of over 75% in size
* marks the source's active call; other numbers are inactive results. Hits are enriched below; roughly 0.99% of the tested compounds scored in any of these assays. Unless noted, the call rests on the fitted dose curve; in most records, active means well fitted curve in the direction sought with a large enough effect; inconclusive means small, poorly fitted or top-dose-only effect, or another doubt; inactive means no such curve, though single readings can be large; an effect the other way counts as inactive or inconclusive.

Results for CCCCCC1CCNCC1 ?
TRPML1 ag: 0

What do the screens show for `O=S(=O)(Nc1cnc2ccccc2c1)N1CCCCCC1`?
TRPV1 potentiator: -22; TRPML1 ag: 4; TRPV1 ag: 18; TRPML1 blocker: 10; TRHR agonist-1: 1; TRHR enhancer-1: 48*; TRHR enhancer-2: 2; TRHR agonist-2: 4%

What do the screens show for `O=C1/C(=C/c2ccc(O)cc2)SC(=S)N1CC1CCCO1` (stereo not given)?
TRPV1 potentiator: -6; TRPML1 ag: 17; TRPV1 ag: 26; TRPML1 blocker: 0; TRHR agonist-1: 39*; TRHR enhancer-1: 16; TRHR enhancer-2: -6; TRHR agonist-2: inconclusive

Results for Cc1cccc(OCCNS(=O)(=O)c2ccc(Cl)cc2)c1 ?
TRPV1 potentiator: 9; TRPML1 ag: 0; TRPV1 ag: 7; TRPML1 blocker: 6; TRHR agonist-1: 1; TRHR enhancer-1: 51*; TRHR enhancer-2: 4; TRHR agonist-2: 1%

Results for O=C(N/C(=C/c1ccc(Br)cc1)C(=O)N1CCOCC1)c1ccc(Br)o1 ?
TRPV1 potentiator: -5; TRPML1 ag: 1; TRPV1 ag: 1; TRPML1 blocker: 5; TRHR agonist-1: -1; TRHR enhancer-1: 97*; TRHR enhancer-2: -2; TRHR agonist-2: 1%

Results for COc1ccccc1N(CC(=O)NCc1cccnc1)S(C)(=O)=O ?
TRPV1 potentiator: 4; TRPML1 ag: 1; TRPV1 ag: -4; TRPML1 blocker: -7; TRHR agonist-1: 0; TRHR enhancer-1: 48*; TRHR enhancer-2: 8; TRHR agonist-2: 1%

What do the screens show for `CSC1=NSC2=NC(=O)/C(=C\c3cccs3)C(=N)N12`?
TRPV1 potentiator: 6; TRPML1 ag: 0; TRPV1 ag: 1; TRPML1 blocker: -9; TRHR agonist-1: 1; TRHR enhancer-1: -4

What do the screens show for `Fc1ccc(NC(=S)NCc2cccnc2)cc1`?
TRPV1 potentiator: 9; TRPML1 ag: 0; TRPV1 ag: -1; TRPML1 blocker: -17; TRHR agonist-1: 0; TRHR enhancer-1: 0

Results for CCCCCCCCCC[n+]1cccc2cc(Br)ccc21 ?
TRPML1 ag: 0

How did Cc1cc2c(s1)c1cnn(Cc3cc(Cl)ccc3F)c(=O)c1n2C do in these assays?
TRHR agonist-1: -1; TRHR enhancer-1: -1

Results for Clc1ccc(OCCNCCc2ccccc2)cc1 ?
TRPV1 potentiator: -1; TRPML1 ag: 0; TRPV1 ag: 5; TRPML1 blocker: 6; TRHR agonist-1: 1; TRHR enhancer-1: 43*; TRHR enhancer-2: 9; TRHR agonist-2: 9%

How did COc1ccccc1N/C=C/c1onc(C)c1[N+](=O)[O-] do in these assays?
TRPV1 potentiator: -12; TRPML1 ag: 0; TRPV1 ag: inconclusive; TRPML1 blocker: 7; TRHR agonist-1: 47*; TRHR enhancer-1: 0; TRHR enhancer-2: 4; TRHR agonist-2: inconclusive

Results for CC1=C(C(=O)OCC(C)C)C(c2cc3c(cc2Br)OCO3)NC(=O)N1C (stereo not given) ?
TRPV1 potentiator: -4; TRPML1 ag: 3; TRPV1 ag: -3; TRPML1 blocker: -5; TRHR agonist-1: -2; TRHR enhancer-1: 53*; TRHR enhancer-2: -7; TRHR agonist-2: inconclusive

How did CC1CCN(C(=O)c2ccc(NS(=O)(=O)c3ccccc3)cc2)CC1 do in these assays?
TRPV1 potentiator: 3; TRPML1 ag: 0; TRPV1 ag: 3; TRPML1 blocker: 6; TRHR agonist-1: -1; TRHR enhancer-1: 44*; TRHR enhancer-2: 1; TRHR agonist-2: 1%

How did Cn1cc(/C=C/c2ccc3ccccc3n2)c2ccccc21 do in these assays?
TRPML1 ag: 9

What do the screens show for `CCN(CC)c1ccc(-c2nnc(SCC(=O)NCc3ccco3)n2CC)cc1`?
TRPML1 ag: -1

What do the screens show for `O=C(Cn1cncn1)NCc1ccccc1Br`?
TRPV1 potentiator: -1; TRPML1 ag: -1; TRPV1 ag: -1; TRPML1 blocker: -11; TRHR agonist-1: 1; TRHR enhancer-1: -1

Results for COCCNC(=O)c1cnn2c(C(F)F)cc(-c3ccc(C)cc3)nc12 ?
TRPV1 potentiator: 3; TRPML1 ag: 4; TRPV1 ag: inconclusive; TRPML1 blocker: 10; TRHR agonist-1: -1; TRHR enhancer-1: -2

What do the screens show for `Cc1ccc(S(=O)(=O)N2C[C@H]3C(=O)C[C@@H](c4ccccc4)N(S(=O)(=O)c4cccc(C)c4)[C@H]3C[C@H]2c2ccccc2)cc1`?
TRPML1 ag: 3; TRPML1 blocker: -22

What do the screens show for `CC(C)(O)C#Cc1ccc(C(=O)N2CCN(c3ccc([N+](=O)[O-])cc3)CC2)cc1`?
TRPV1 potentiator: -10; TRPML1 ag: 0; TRPV1 ag: 0; TRPML1 blocker: -22; TRHR agonist-1: 0; TRHR enhancer-1: -4

Results for CCc1cc(=O)[nH]c(SCc2ccc(C)cc2)n1 ?
TRPV1 potentiator: 11; TRPML1 ag: 2; TRPV1 ag: -1; TRPML1 blocker: -9; TRHR agonist-1: 0; TRHR enhancer-1: 54*; TRHR enhancer-2: -1; TRHR agonist-2: -1%
